According to PubChem BioAssay (Tox21):
Where “and” joins values, the source holds several entries; their conditions need not be identical. Identical values can stand only once. Inconclusive results are not listed. A call without a number means that no potency is given here. Calls of active or inactive are those of the source. Unless noted, calls follow the shape of the dose curve; as a rule, active = well fitted curve in the direction sought with a large enough effect in the repeat runs; inconclusive = weak or mixed curves; inactive = no such curve, though single readings can be large; an effect the other way counts as inactive or inconclusive.

Experiments:
[1] = qHTS assay to identify small molecule antagonists of the estrogen related receptor (ERR) signaling pathway from Tox21 library - cell viability counter screen (AID 1224834); also: nearly all actives have a fitted effect of over 30% in size
Method in brief: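 Viability readout (CellTiter-Fluor fluorescence, 30 min at 37 C) multiplexed with the ERR assay; cells treated 17.5 h at 37 C with compounds delivered in DMSO.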

[2] = target: Luciferin 4-monooxygenase (Photinus pyralis) (UniProt P08659); assay: qHTS assay to identify small molecule inhibitors of firefly luciferase (AID 1224835); also: nearly all actives have a fitted effect of over 25% in size
Method in brief: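 Quantitative HTS format; KM concentrations of both substrates. Purified P. pyralis FLuc activity quantified from luminescence images.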

[3] = qHTS assay to identify small molecule agonists of the constitutive androstane receptor (CAR) signaling pathway - cell viability counter screen (AID 1224836); also: nearly all actives have a fitted effect of over 45% in size
Method in brief: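 HepG2 cells stably carrying hCAR and a CYP2B6-2.2kb reporter were plated 4 h, then given compounds at 15 concentrations plus PK11195 (final 0.75 uM). After 23 h at 37 C, viability was read by CellTiter-Fluor fluorescence.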

[4] = qHTS assay to identify small molecule antagonists of the constitutive androstane receptor (CAR) signaling pathway - cell viability counter screen (AID 1224837); also: nearly all actives have a fitted effect of over 45% in size
Method in brief: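 Fluorescence from CellTiter-Fluor served as the viability signal. Human hepatoma HepG2 cells stably bearing hCAR and CYP2B6-2.2kb received compound plus CITCO (50 nM final) for 23 hr.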

[5] = target: Nuclear receptor subfamily 1 group I member 3 (Homo sapiens) (UniProt Q14994); assay: qHTS assay to identify small molecule antagonists of the constitutive androstane receptor (CAR) signaling pathway (AID 1224838); also: nearly all actives have a fitted effect of over 40% in size
Method in brief: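 Quantitative HTS in double-stable HepG2-CYP2B6-hCAR cells. After 4 h plating, cells get compound (15 concentrations) and CITCO at 50 nM final, incubate 24 h at 37 C, then ONE-Glo luminescence is read.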

[6] = target: Nuclear receptor subfamily 1 group I member 3 (Homo sapiens) (UniProt Q14994); assay: qHTS assay to identify small molecule agonists of the constitutive androstane receptor (CAR) signaling pathway (AID 1224839); also: nearly all actives have a fitted effect of over 15% in size
Method in brief: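 HepG2 cells stably expressing hCAR and a CYP2B6-2.2kb luciferase reporter were treated with compounds at 15 concentrations plus 0.75 uM PK11195 (final) for 24 h at 37 C; luminescence was read after ONE-Glo addition.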

[7] = qHTS assay to identify small molecule antagonists of the estrogen related receptor signaling pathway with the pleiotropic PPARgamma coactivator (PGC) from Tox21 10K library - cell viability counter screen (AID 1224840; active = well fitted cell-killing curve with a large enough effect in the repeat runs, not every such curve was filed as active; also: nearly all actives have a fitted effect of over 40% in size)
Method in brief: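 Compounds in DMSO, alongside positive and negative controls, were pinned onto PGC/ERR cells (2,000 per well). Exposure lasted 17.5 hours at 37 C, followed by a 30-minute CellTiter-Fluor incubation and fluorescence reading.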

[8] = qHTS assay to identify small molecule agonists of the estrogen related receptor signaling pathway with the pleiotropic PPARgamma coactivator (PGC) from Tox21 10K library (AID 1224842); also: nearly all actives have a fitted effect of over 15% in size
Method in brief: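 PGC/ERR reporter cells (NTP line) were seeded 2,000 per well, rested 6 h at 37 C/5% CO2, then pin-dosed with compounds in DMSO for 18 h at 37 C; luciferase read by One-Glo luminescence after 30 min at room temperature.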

[9] = qHTS assay to identify small molecule antagonists of the estrogen related receptor signaling pathway with the pleiotropic PPARgamma coactivator (PGC) from Tox21 10K library (AID 1224841; call rule not given here; also: actives are mostly falling curves and most rising ones were filed inactive; nearly all actives have a fitted effect of over 50% in size)
Method in brief: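 Compound exposure ran 18 hours at 37 C in PGC/ERR cells (2,000/well) that had first rested 6 hours in a 37 C/5% CO2 incubator. Luciferase activity was then detected with One-Glo after a 30-minute room-temperature step.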
Potency is read from the fitted curve at half-maximal effect.

Sequence of Nuclear receptor subfamily 1 group I member 3 (Homo sapiens) (Q14994 whole entry, looked up): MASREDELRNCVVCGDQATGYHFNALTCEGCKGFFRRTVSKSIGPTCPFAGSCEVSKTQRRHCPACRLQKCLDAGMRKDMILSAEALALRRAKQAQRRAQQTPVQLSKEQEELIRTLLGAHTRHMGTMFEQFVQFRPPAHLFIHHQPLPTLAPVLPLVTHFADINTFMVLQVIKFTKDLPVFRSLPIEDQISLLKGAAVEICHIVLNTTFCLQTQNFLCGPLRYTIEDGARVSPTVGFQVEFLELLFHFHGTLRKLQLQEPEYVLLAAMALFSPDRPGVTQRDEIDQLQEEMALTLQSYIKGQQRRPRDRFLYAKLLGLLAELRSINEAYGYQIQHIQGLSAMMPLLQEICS
Sequence of Luciferin 4-monooxygenase (Photinus pyralis) (P08659 whole entry, looked up): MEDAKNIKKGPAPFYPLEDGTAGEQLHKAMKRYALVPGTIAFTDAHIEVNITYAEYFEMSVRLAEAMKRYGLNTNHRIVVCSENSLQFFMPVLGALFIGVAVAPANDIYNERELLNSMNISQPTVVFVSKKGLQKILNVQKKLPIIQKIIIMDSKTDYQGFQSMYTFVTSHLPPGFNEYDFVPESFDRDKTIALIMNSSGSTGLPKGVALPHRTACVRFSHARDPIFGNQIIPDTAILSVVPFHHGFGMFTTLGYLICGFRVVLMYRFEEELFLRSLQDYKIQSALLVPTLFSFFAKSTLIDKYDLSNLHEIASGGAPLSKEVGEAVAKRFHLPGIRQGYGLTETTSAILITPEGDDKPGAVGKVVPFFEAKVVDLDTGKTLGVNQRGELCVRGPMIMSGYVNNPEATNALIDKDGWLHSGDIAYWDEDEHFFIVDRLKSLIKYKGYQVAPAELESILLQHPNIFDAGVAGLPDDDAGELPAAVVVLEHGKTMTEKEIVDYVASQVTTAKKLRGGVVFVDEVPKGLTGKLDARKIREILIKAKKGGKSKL

## C[C@@H]1CC(=O)NN=C1c1ccc(NN=C(C#N)C#N)cc1
[1]
  Potency: 18.8 µM (active) and 13.3 µM (active)
[2]
  Potency: 5.49 µM (active) and 9.77 µM (active)
[3]
  Potency: 11.9 µM (active)
[4]
  Potency: 11.9 µM (active)
[5]
  Potency: 21.1 µM (active)
[6]
  Potency: inactive
[7]
  Potency: 26.6 µM (active) and 23.7 µM (active)
[8]
  Potency: inactive

## N#CCc1ccc(Cl)cc1Cl
[1]
  Potency: inactive
[2]
  Potency: inactive
[3]
  Potency: inactive
[4]
  Potency: inactive
[5]
  Potency: inactive
[6]
  Potency: inactive
[7]
  Potency: inactive
[8]
  Potency: inactive

## Cc1ccccc1N=C(N)Nc1ccccc1C
[1]
  Potency: inactive
[2]
  Potency: inactive
[3]
  Potency: inactive
[4]
  Potency: inactive
[5]
  Potency: inactive
[6]
  Potency: inactive
[7]
  Potency: inactive
[9]
  Potency: inactive
[8]
  Potency: inactive

## CCCCCCCCC(CCCCCC)C(=O)O (stereo not given)
[1]
  Potency: inactive
[2]
  Potency: inactive
[3]
  Potency: inactive
[4]
  Potency: inactive
[5]
  Potency: inactive
[6]
  Potency: inactive
[7]
  Potency: inactive
[8]
  Potency: inactive

## NC(=O)c1ccncc1
[1]
  Potency: inactive
[2]
  Potency: inactive
[3]
  Potency: inactive
[4]
  Potency: inactive
[5]
  Potency: inactive
[6]
  Potency: inactive
[7]
  Potency: inactive
[9]
  Potency: inactive
[8]
  Potency: inactive

## COc1ccccc1Oc1c(NS(=O)(=O)c2ccc(C(C)(C)C)cc2)nc(-c2ncccn2)nc1OCCO
[1]
  Potency: inactive
[2]
  Potency: inactive
[3]
  Potency: inactive
[4]
  Potency: inactive
[5]
  Potency: inactive
[6]
  Potency: inactive
[7]
  Potency: inactive
[9]
  Potency: inactive
[8]
  Potency: inactive

## Cc1ccc2c(Br)cc(Br)c(O)c2n1
[1]
  Potency: 11.9 µM (active)
[2]
  Potency: inactive
[3]
  Potency: inactive
[4]
  Potency: inactive
[5]
  Potency: inactive
[6]
  Potency: inactive
[8]
  Potency: inactive

## C1COC1
[1]
  Potency: inactive
[2]
  Potency: inactive
[3]
  Potency: inactive
[4]
  Potency: inactive
[5]
  Potency: inactive
[7]
  Potency: inactive

## CCCCN(CCCC)C(C(N)=O)c1ccc(OC)cc1 (stereo not given)
[1]
  Potency: inactive
[2]
  Potency: inactive
[3]
  Potency: inactive
[4]
  Potency: inactive
[5]
  Potency: inactive
[7]
  Potency: inactive

## C/C=C/C=C/C=O
[1]
  Potency: inactive
[2]
  Potency: inactive
[3]
  Potency: inactive
[4]
  Potency: inactive
[5]
  Potency: inactive
[6]
  Potency: inactive
[7]
  Potency: inactive
[9]
  Potency: inactive
[8]
  Potency: inactive

## CC1=C(Br)C(=O)C(Br)=C/C1=C(/c1ccccc1S(=O)(=O)O)c1cc(Br)c(O)c(Br)c1C
[1]
  Potency: 18.6 µM (active)
[2]
  Potency: 19.2 µM (active)
[3]
  Potency: 18.6 µM (active)
[4]
  Potency: 33 µM (active)
[5]
  Potency: 18.6 µM (active)
[6]
  Potency: inactive
[7]
  Potency: 18.6 µM (active)
[9]
  Potency: 16.5 µM (active)
[8]
  Potency: inactive

## CCCCCCCCCCCCCCN(CCO)CCO
[1]
  Potency: 61.1 µM (active)
[2]
  Potency: inactive
[3]
  Potency: 61.1 µM (active)
[4]
  Potency: 61.1 µM (active)
[5]
  Potency: 48.6 µM (active)
[6]
  Potency: inactive
[7]
  Potency: 54.5 µM (active)
[8]
  Potency: inactive

## CC(CCC(=O)O)C(=O)O (stereo not given)
[1]
  Potency: inactive
[2]
  Potency: inactive
[3]
  Potency: inactive
[4]
  Potency: inactive
[5]
  Potency: inactive
[6]
  Potency: inactive
[7]
  Potency: inactive
[8]
  Potency: inactive

## O=C(O)CCCCCCCCCCCBr
[1]
  Potency: inactive
[2]
  Potency: 56.6 µM (active)
[3]
  Potency: inactive
[4]
  Potency: inactive
[5]
  Potency: inactive
[6]
  Potency: inactive
[7]
  Potency: inactive
[9]
  Potency: inactive
[8]
  Potency: inactive

## CC(O)c1ccccc1 (stereo not given)
[1]
  Potency: inactive
[2]
  Potency: inactive
[3]
  Potency: inactive
[4]
  Potency: inactive
[5]
  Potency: inactive
[6]
  Potency: inactive
[7]
  Potency: inactive
[8]
  Potency: inactive

## Oc1c(I)cc(I)c2cccnc12
[1]
  Potency: 29.8 µM (active)
[2]
  Potency: inactive
[3]
  Potency: inactive
[4]
  Potency: inactive
[5]
  Potency: inactive
[7]
  Potency: inactive

## Cc1ccco1
[1]
  Potency: inactive
[2]
  Potency: inactive
[3]
  Potency: inactive
[4]
  Potency: inactive
[5]
  Potency: inactive
[7]
  Potency: inactive

## NCCNCCO
[1]
  Potency: inactive
[2]
  Potency: inactive
[3]
  Potency: inactive
[4]
  Potency: inactive
[5]
  Potency: inactive
[6]
  Potency: inactive
[7]
  Potency: inactive
[9]
  Potency: inactive
[8]
  Potency: inactive

## CC(=O)N/N=C/c1ccc([N+](=O)[O-])o1
[1]
  Potency: inactive
[2]
  Potency: inactive
[3]
  Potency: inactive
[4]
  Potency: inactive
[5]
  Potency: inactive
[6]
  Potency: inactive
[7]
  Potency: inactive
[9]
  Potency: inactive
[8]
  Potency: inactive

## COC(=O)c1nc(Cl)c(Cl)nc1N
[1]
  Potency: 11.9 µM (active)
[2]
  Potency: inactive
[3]
  Potency: inactive
[4]
  Potency: 29.8 µM (active)
[5]
  Potency: 2.98 µM (active)
[6]
  Potency: inactive
[7]
  Potency: 1.68 µM (active)
[8]
  Potency: inactive

## CCC(C)(C)OC
[1]
  Potency: inactive
[2]
  Potency: inactive
[3]
  Potency: inactive
[4]
  Potency: inactive
[5]
  Potency: inactive
[6]
  Potency: inactive
[7]
  Potency: inactive
[9]
  Potency: inactive
[8]
  Potency: inactive

## C=COCC(C)C
[1]
  Potency: inactive
[2]
  Potency: inactive
[3]
  Potency: inactive
[4]
  Potency: inactive
[5]
  Potency: inactive
[6]
  Potency: inactive
[7]
  Potency: inactive
[8]
  Potency: inactive

## Cc1cccc(N(C)C(=S)Oc2ccc3c(c2)CCC3)c1
[1]
  Potency: inactive
[2]
  Potency: inactive
[3]
  Potency: inactive
[4]
  Potency: inactive
[5]
  Potency: inactive
[6]
  Potency: 23.7 µM (active)
[7]
  Potency: inactive
[9]
  Potency: inactive
[8]
  Potency: inactive

## CCOC(=O)OC(C)OC(=O)[C@@H]1N2C(=O)[C@@H](NC(=O)[C@H](N)c3ccccc3)[C@H]2SC1(C)C (stereo not given in full)
[1]
  Potency: inactive
[2]
  Potency: inactive
[3]
  Potency: inactive
[4]
  Potency: inactive
[5]
  Potency: inactive
[7]
  Potency: inactive

## O=C1c2ccccc2C(=O)C1c1ccc(Br)cc1
[1]
  Potency: inactive
[2]
  Potency: 3.47 µM (active)
[3]
  Potency: inactive
[4]
  Potency: inactive
[5]
  Potency: inactive
[6]
  Potency: 29.8 µM (active)
[7]
  Potency: inactive
[9]
  Potency: inactive
[8]
  Potency: 13.3 µM (active)
